Marburg entry: inhibitors of Marburg virus binding or entry into cells; Marburg virus pseudotype entry/binding inhibition, cell-based; Potency, µM (series often up to 49.2 µM), for inactives: at the top dose activity change, negative = inhibition, usual class: inhibitors; 18,000 compounds, 6.5% hits; AID 720532
LASV entry inh: Lassa virus entry inhibition; Potency, µM (doses to about 49.2 µM), without a hit: at the top dose activity change, negative = inhibition, hits mostly inhibitors; Lassa virus pseudotyped entry inhibition, cell-based qHTS; 18,000 compounds, 4.1% hits; AID 720533
* marks the source's active call; other numbers are inactive results; ? = inconclusive; . = no result shown; ! = repeats disagree; [ ] = dose if it differs, or a comment. The list is not random: actives were taken first. Their share in the collection is about 8%. Calls come from the whole dose curve; tested in HEK293 cells. % is set by controls: 0 for no effect and ±100 for the full control effect; potency is the fitted concentration of half-maximal effect.

SMILES | Marburg entry | LASV entry inh
CCCC=Cc1ccc(CN2C(C(C)C)C(=O)N(Cc3cn(CCC4OCCO4)nn3)CCS2(=O)=O)cc1 (stereo not given) | -25.2% | .
C[C@H]1COc2cc(F)ccc2S(=O)(=O)N1 | ? | -11.2%
CN(C)c1ccc2c(-c3ccccc3)c3ccc(=[N+](C)C)cc-3oc2c1 | 2.51µM* | 3.16µM*
O=C1C[C@@H](c2ccc(O)c(O)c2)Oc2c1ccc(O[C@@H]1O[C@H](CO)[C@@H](O)[C@H](O)[C@H]1O)c2O | ? | -0.6%
CCC(C)c1cc([N+](=O)[O-])cc([N+](=O)[O-])c1OC(=O)OC(C)C (stereo not given) | ? | 17.8µM*
COc1ccccc1CNc1ncncc1-c1ccc(N(C)C)cc1 | -19.2% | -8.8%
COC(=O)C1=C(C(=O)OC)[C@@H]2Nc3ccccc3[C@@]23C[C@@H](C(=O)OC)N(C(=O)NC2CCCC2)C3=N1 | -3.8%[8.59 µM] | 0.8%[8.59 µM]
O=c1cc(-c2ccc(O)cc2)oc2cc(O[C@H]3OC(CO)C(O)C(O)C3O)cc(O)c12 (stereo not given in full) | 66.5% | 44.5%
CCN(CC)CCOc1ccc(C(O)(Cc2ccc(Cl)cc2)c2ccc(C)cc2)cc1 (stereo not given) | 3.55µM* | 25.1µM*
COC/C=C/C1=CC2=CC(=O)C(C)(OC(=O)c3cnc4ccccc4n3)C(=O)C2=CO1 (stereo not given) | 14.5% | 5.62µM*
Cn1c2ccccc2c2c3c(c4c5ccccc5n(CCC#N)c4c21)CNC3=O | ? | 11.2µM*
CCOC(=O)CN1C(=O)NC(c2cccc(C(F)(F)F)c2)C(C(=O)OC)=C1C (stereo not given) | -11.4%[8.59 µM] | -14.2%[8.59 µM]
C=CCC12OC3(OC)CC1[C@H](C)[C@@H](c1ccccc1)C2[C@@]3(C)O (stereo not given in full) | 0.3%[8.59 µM] | -1.6%[8.59 µM]
CCCC=Cc1ccc(CN2C(C)C(=O)N(Cc3cn(Cc4ccco4)nn3)CCS2(=O)=O)cc1 (stereo not given) | ? | -2.3%
CC(C)(C)NCC(O)c1ccc(O)c(CO)c1 (stereo not given) | 13.1% | -3.7%
Cc1cc2c(nc1C)CCCCN2C[C@H](C)ON=C[C@@H](C)[C@H](OCc1ccccc1)C(C)C | ? | -18.9%[8.59 µM]
CC(=O)[C@H](CC(C)C)NC(=O)[C@@H](CC(C)C)NC(=O)[C@H](CC(C)C)NC(=O)OCc1ccccc1 | -86.8% | 0.316µM*
CCN1C(=S)NC(c2ccccc2)C(C(=O)OC)=C1C (stereo not given) | -2.3%[8.59 µM] | 6.3%[8.59 µM]
CCOC(=O)C1=C(C)NC(C)=C(C(=O)OC)C1c1cccc([N+](=O)[O-])c1 (stereo not given) | 14.1µM*! | ?
CC(C)=CCCC1(C)C=Cc2c(O)c3c(c(CC=C(C)C)c2O1)OC12C(=CCCC1C(C)(C)O[C@@]2(C/C=C(\C)C(=O)O)C(=O)O)C3=O (stereo not given in full) | -5.7% | -0.2%
O=C1OC2(CCCCC2)CC2=C1[C@H]1O[C@](CCCCN3C(=O)c4ccccc4C3=O)(Cc3ccccc31)O2 | ? | -20.7%[8.59 µM]
CC(Oc1cc(-n2cnc3ccc(OCC4CCN(C)CC4)cc32)sc1C(N)=O)c1ccccc1Cl (stereo not given) | 0.628µM* | .
CC(=O)OC[C@H]1O[C@H](CC=NOCC[C@@H]2C=C[C@@H](OC(C)=O)[C@@H](COC(C)=O)O2)C=C[C@@H]1OC(C)=O | 10.3%[8.59 µM] | -0.8%[8.59 µM]
Clc1ccc(C2(Cn3cncn3)OCCO2)c(Cl)c1 | -10.2% | -19.3%
Cc1ncc(CO)c(CO)c1O | 28.2µM*! | -7.0%
SMILES | Marburg entry | LASV entry inh
C=CC[C@@H]1C=C[C@H](ON=C[C@@H](C)[C@H](OCc2ccccc2)C(C)C)[C@H](CO)O1 | -10.4%[8.59 µM] | .
Cc1noc(C)c1-c1nc(N2CCOCC2)c2ccccc2n1 | 4.6% | -2.0%
O=C(OCc1cn([C@@H]2CN(CC3CCCCC3)[C@@H](c3ccccc3)C[C@@H]2O)nn1)c1ccccc1 | -27.6% | .
C=C(C(C)=O)C(O)C=Cc1ccco1 (stereo not given) | 3.0%[8.59 µM] | 0.2%[8.59 µM]
CN(C)CCOC(c1ccc(Cl)cc1)c1ccccn1 (stereo not given) | ? | -6.1%
COc1ccc([C@]23Cc4cc(OC)c(OC)cc4[C@H](O2)c2c(cc(C)n(Cc4ccccc4)c2=O)O3)cc1 | 39.6%[8.59 µM] | 40.3%[8.59 µM]
COc1cc(CN2CCC3(CCC(CNC(=O)c4ccccc4)O3)CC2)cc(OC)c1 (stereo not given) | 12.6µM* | -11.4%
OC(c1ccc2c(c1)CN(Cc1cccc3nccnc13)CCO2)C1CCCCC1 (stereo not given) | -6.6% | -1.1%
COC(=O)N[C@H](C(C(=O)OC)=C(C)NCc1ccccc1)c1ccco1 | -23.9%[8.59 µM] | 12.9%[8.59 µM]
COC(=O)[C@H](C(C)C)N(Cc1cc(OC)cc(OC)c1)S(=O)(=O)CCl | -23.3% | .
C=CC(=O)N1[C@H](C(=O)OCC)CSCCS1(=O)=O | -8.0% | 4.9%
C=CCNC1=C2C[C@@H](C)C[C@H](OC)[C@H](O)[C@@H](C)/C=C(\C)[C@H](OC(N)=O)[C@@H](OC)/C=C/C=C(\C)C(=O)NC(=CC1=O)C2=O | 1.78µM* | 2.24µM*
C/C(=C(\CCOC(=O)c1ccccc1)SS/C(CCOC(=O)c1ccccc1)=C(/C)N(C=O)Cc1cnc(C)nc1N)N(C=O)Cc1cnc(C)nc1N | -14.5% | -21.5%
COC(=O)N[C@H](C(C(=O)OC)=C(C)NCc1ccccc1)c1ccc(Cl)cc1 | -16.7%[8.59 µM] | 26.6%[8.59 µM]
CC(C)CC1C(=O)N2CCCC2C2(O)O[C@@](NC(=O)C3C=C4c5cccc6[nH]c(Br)c(c56)CC4N(C)C3)(C(C)C)C(=O)N12 (stereo not given in full) | 10µM* | ?
COC(=O)[C@@H]1C2CC3c4[nH]c5cc(OC)ccc5c4CCN3CC2C[C@H](OC(=O)c2cc(OC)c(OC)c(OC)c2)C1OC (stereo not given in full) | 12.6µM* | ?
COC(=O)N[C@H](C(C(=O)OC)=C(C)NCc1ccccc1)c1ccccc1 | -3.7%[8.59 µM] | .
CC[C@@H](O)C(C[C@@H](C)N(C)C)(c1ccccc1)c1ccccc1 | 12.6µM* | ?
COC(=O)C1=C(C(=O)OC)[C@@H]2N(Cc3ccccc3)c3ccccc3[C@@]23C[C@@H](C(=O)OC)N(C(=O)NCCBr)C3=N1 | 7.6%[8.59 µM] | -13.6%[8.59 µM]
C=C(CO[C@@H]1C=C[C@@H](c2ccccc2)O[C@@H]1COC)c1ccccc1 | -4.3%[8.59 µM] | 8.6%[8.59 µM]
CC(=O)OC[C@H]1O[C@H](CC=NO[C@H](C)c2cn([C@@H]3COC[C@@H]3O)nn2)C=C[C@@H]1OC(C)=O | -12.4%[8.59 µM] | -2.9%[8.59 µM]
